In PubChem BioAssay (NCATS) one finds Potency data, which are given here for 17 compounds.

The structures appear in SMILES notation. Records with an inconclusive call do not appear. Active and inactive are the calls of the source. The call rests on the fitted dose curve; in most records, active means well fitted inhibition curve with a large enough effect; inconclusive means small, poorly fitted or top-dose-only effect; inactive means flat fitted curve, though single readings scatter.

What all share (assay): qHTS profiling for inhibitors of Plasmodium falciparum proliferation (AID 504749); further: nearly all actives have a fitted effect of over 60% in size
Conditions in all cases: P. falciparum in erythrocytes, SYBR Green DNA, 72 h; series mostly up to 28.7 µM
In general terms: Quantitative high-throughput screening tests each substance at several concentrations.

The subject of one experiment is CP315. The method in brief:
(§1)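 Each compound contacts P. falciparum-infected red blood cells for 72 h at 37 C; lysis buffer (Tris, EDTA, saponin, Triton X, SYBR Green I) is added and fluorescence measured next morning; values normalized to controls.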

The test system of another experiment is CP325. The method, boiled down: as §1
In the next experiment the test system is CP329. The method, boiled down: as §1
In the next experiment the test system is CP335. The method, boiled down:
as §1

The subject of a further experiment is DIV30. The method in brief: as §1
For a further experiment, the system named is ECU. The method, boiled down:
as §1

The next experiment concerns FAB9. The method in brief:
as §1

In another experiment the test system is GB4. The method, boiled down:
as §1

The next experiment has as its system HB3. The method in brief: as §1
The next experiment has as its system JCK. The method in brief:
as §1

Another experiment concerns CP291. The method in brief:
as §1

The next experiment has as its system CP297. The method in brief:
as §1

A further experiment concerns CP305. The method in brief: as §1
In a further experiment the test system is DIV14. The method, boiled down: as §1
The test system of a further experiment is DIV17. The method in brief:
as §1

Another experiment has as its system Dd2. The method in brief:
as §1

Another experiment deals with ICS. The method in brief: as §1
The next experiment concerns CP269. The method, boiled down: as §1
The test system of a further experiment is DFO2036. The method in brief:
as §1

A further experiment concerns CP286. The method, boiled down: as §1
Potency means the concentration at half of the fitted maximal effect.

For the compound `O=S(=O)(O)c1cc(O)c2c(N=Nc3ccc(Nc4ccccc4)c4c(S(=O)(=O)O)cccc34)cc(S(=O)(=O)O)cc2c1`, the Potency entry in the experiment with CP315, with CP325, in the experiment with CP329, in the experiment with CP335, in the experiment with DIV30 and in the experiment on ECU was “inactive” each time. Further, the Potency entry in the experiment on FAB9, with GB4, with HB3 and with JCK was “inactive” throughout.

On to `CC1=C(/C=C/C(C)=C/C=C/C(C)=C/CO)C(C)(C)CCC1`, for which the Potency entry with CP291, in the experiment on CP297, in the experiment with CP305, with CP315, with CP325 and in the experiment on CP329 was “inactive” in each case. Moreover, the Potency result in the experiment on FAB9 and with JCK was “inactive” each time. Further, the Potency in the experiment on DIV14 was 12 µM (active); with DIV17, 16.9 µM (active); in the experiment on Dd2, 14.1 µM (active); in the experiment on ECU it was 10 µM (active); in the experiment on ICS, 7.08 µM (active).

For the compound `NC1C2CN(c3nc4c(cc3F)c(=O)c(C(=O)O)cn4-c3ccc(F)cc3F)CC12` (centres undefined), the Potency in the experiment on CP269 is 6.75 µM (active); in the experiment on CP335 it was 6.01 µM (active). Further, the Potency entry with DIV30 is “inactive”.

For `O=C(O)c1cc(=O)c2c3nc4ccccc4oc-3cc(=O)c2[nH]1`, the Potency entry in the experiment on CP269, with CP291, in the experiment with CP297, in the experiment with CP305, with CP315 and in the experiment on CP325 was “inactive” throughout. The Potency entry in the experiment on CP329, in the experiment on DFO2036, in the experiment with DIV30, in the experiment with FAB9 and with JCK was “inactive” each time. For the same compound, the Potency was 12.6 µM (active) in the experiment with Dd2, 16.9 µM (active) in the experiment on GB4, 12.6 µM (active) with HB3 and 0.891 µM (active) in the experiment on ICS.

For the compound `O=C1CSC2(CCN(CCCN3c4ccccc4Sc4ccc(Cl)cc43)CC2)N1`, the Potency was 13.5 µM (active) in the experiment with CP291; 15.1 µM (active) in the experiment with DIV14; 15.1 µM (active) with DIV17; 15.1 µM (active) in the experiment with DIV30; 16.9 µM (active) in the experiment on GB4; 12.6 µM (active) with ICS. Besides, the Potency entry in the experiment with FAB9 and in the experiment with JCK was “inactive” throughout.

Turning to `NC(=O)c1ncn(C2OC(CO)C(O)C2O)n1` (centres undefined), the Potency result in the experiment with CP269, in the experiment on CP286, with CP297, in the experiment on CP305, in the experiment with CP315 and in the experiment with CP325 was “inactive” in each case. Further, the Potency result with CP329, with CP335, in the experiment on DFO2036, in the experiment on DIV14, in the experiment with DIV17 and with DIV30 was “inactive” in each case. Moreover, the Potency entry with Dd2, in the experiment on ECU, in the experiment with FAB9, with HB3, in the experiment on ICS and in the experiment with JCK was “inactive” each time.

Take `COC(=O)[C@H]1[C@H]2CC3c4[nH]c5ccccc5c4CCN3C[C@@H]2CC[C@@H]1O` (some centres undefined): the Potency result in the experiment on CP286, with DFO2036, in the experiment on Dd2, in the experiment on ECU, in the experiment with FAB9 and in the experiment with HB3 was “inactive” in each case. In addition, the Potency entry in the experiment with ICS and in the experiment with JCK was “inactive” throughout.

With `CN=C(NC#N)Nc1ccc(C2=NNC(=O)C[C@@H]2C)cc1`, the Potency entry in the experiment on CP286, in the experiment with DFO2036, with Dd2, with ECU, with FAB9 and with HB3 was “inactive” each time. For the same compound, the Potency entry in the experiment on ICS and in the experiment on JCK was “inactive” throughout.

Regarding `O=C(Nc1ccc(Br)cc1)c1cc(Br)c(Br)s1`, the Potency in the experiment with CP305 was 16.9 µM (active); in the experiment on DIV14, 10.7 µM (active). The Potency result in the experiment on FAB9 was “inactive”.

On to `CCOC(=O)C1=CC2(CC)CCCN3CCc4c(n1c1ccccc41)C32` (centres undefined), for which the Potency was 11.2 µM (active) with CP286; 11.2 µM (active) in the experiment with DFO2036; 12.6 µM (active) in the experiment on Dd2; 11.2 µM (active) in the experiment on ECU; 7.94 µM (active) in the experiment on FAB9; 12.6 µM (active) in the experiment on HB3. Also, in the experiment on ICS, the Potency is 10 µM (active).

Turning to `CCCCC(CC)COC(=O)CC(C(=O)OCC(CC)CCCC)S(=O)(=O)O` (centres undefined), the Potency result in the experiment on CP269, in the experiment with CP291, in the experiment on CP297, in the experiment on CP305, with CP315 and in the experiment on CP325 was “inactive” throughout. Moreover, the Potency entry with CP329, with CP335, in the experiment on DIV14, in the experiment with DIV17, in the experiment on DIV30 and in the experiment on GB4 was “inactive” throughout.

Regarding `O=C(COc1ccc(Cl)cc1)OCCNC12CC3CC(CC(C3)C1)C2`, the Potency entry with CP269, in the experiment with CP286, in the experiment on CP291, in the experiment with CP305, in the experiment with CP315 and in the experiment on CP325 was “inactive” throughout. In addition, the Potency entry in the experiment on CP329, in the experiment on CP335, in the experiment on DFO2036, with DIV14, in the experiment on DIV17 and with Dd2 was “inactive” throughout. Moreover, the Potency result with ECU, with FAB9, in the experiment on HB3, in the experiment on ICS and in the experiment on JCK was “inactive” in each case.

As for `CC[C@@]1(O)C(=O)OCc2c1cc1n(c2=O)Cc2cc3c([N+](=O)[O-])cccc3nc2-1`, the Potency was 10.7 µM (active) in the experiment on CP269; 4.47 µM (active) in the experiment with CP286; 12 µM (active) in the experiment with CP291; 12 µM (active) in the experiment on CP297; 8.49 µM (active) in the experiment with CP305; 12 µM (active) in the experiment on CP329. Further, the Potency in the experiment on CP335 was 4.78 µM (active); in the experiment with DFO2036, 5.01 µM (active); with Dd2, 8.91 µM (active); with ECU, 7.94 µM (active); with GB4, 6.75 µM (active); with ICS it was 5.01 µM (active).

Turning to `COc1cc(-c2ccc(-[n+]3nc(-c4ccccc4)nn3-c3ccc([N+](=O)[O-])cc3)c(OC)c2)ccc1-[n+]1nc(-c2ccccc2)nn1-c1ccc([N+](=O)[O-])cc1`, the Potency in the experiment with CP297 is 16.9 µM (active); in the experiment with CP329 it was 15.1 µM (active); in the experiment on DIV14, 12 µM (active); with DIV17, 15.1 µM (active); with DIV30 it was 12 µM (active); in the experiment with ECU, 12.6 µM (active). The results for the Potency with GB4 and in the experiment with ICS were 12 µM (active) and 8.91 µM (active), respectively.

Regarding `C=C1C(=CC=C2CCC[C@@]3(C)[C@@H]2CC[C@H]3[C@H](C)CCCC(C)C)C[C@@H](O)C[C@@H]1O`, the Potency entry in the experiment with CP269, with CP291, in the experiment on CP297, in the experiment on CP305, in the experiment on CP315 and in the experiment with CP325 was “inactive” each time. Further, the Potency entry in the experiment with CP329, with DIV14, with DIV30, in the experiment with FAB9, with GB4 and in the experiment on JCK was “inactive” in each case. Besides, the Potency in the experiment on Dd2 was 10 µM (active); in the experiment on ECU, 10 µM (active); in the experiment on HB3, 12.6 µM (active); in the experiment with ICS, 12.6 µM (active).

Consider `CCCCCC(CC)COC(=O)CC(C(=O)OCC(CC)CCCC)S(=O)(=O)O` (centres undefined), for which the Potency result with CP286, in the experiment with DFO2036, in the experiment on Dd2, with ECU, in the experiment on FAB9 and in the experiment on HB3 was “inactive” throughout. Also, the Potency result in the experiment with ICS and in the experiment with JCK was “inactive” each time.

Regarding `CCCCCCOc1ccc(C(=N)N(CCCC)CCCC)c2ccccc12`, the Potency with CP286 was 2.82 µM (active); in the experiment with CP297 it was 16.9 µM (active); with CP335, 8.49 µM (active); in the experiment on DIV14 it was 12 µM (active); in the experiment with DIV17 it was 12 µM (active); in the experiment with ECU, 8.91 µM (active). Also, the Potency in the experiment with GB4 is 10.7 µM (active); with ICS, 2.82 µM (active).
